Measurements from paper PMC5540273 (PLoS ONE, 2017).

Tests used:
Conditions in all cases: concentration: 1 μM, replicates: in singlicate; n = 1
PAK4 = system: PAK4
PAK6 = system: PAK6
PAK7 = system: PAK7
PCTK1 = system: T1, PCTK1
T1 construct: gene CDK16

PCTK2 = system: T2, PCTK2
T2 construct: gene CDK17

PCTK3 = system: T3, PCTK3
T3 construct: gene CDK18

PDGFRA = system: PDGFRA
PDGFRB = system: PDGFRB
PDPK1 = system: PDPK1
PFTAIRE2 = system: PFTAIRE2
PFTK1 = system: T4, PFTK1
T4 construct: gene CDK14

PHKG1 = system: PHKG1
PHKG2 = system: PHKG2
PIK3C2B = system: PIK3C2B
PIK3C2G = system: PIK3C2G
PIK3CA = system: PIK3CA
PIK3CB = system: PIK3CB
PIK3CD = system: PIK3CD
PIK3CG = system: PIK3CG
PIK4CB = system: T5, PIK4CB
T5 construct: gene PI4KB
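Further: KINOMEscan kinase panel screen.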

SMILES	%Inh (PAK4) [%]	%Inh (PAK6) [%]	%Inh (PAK7) [%]	%Inh (PCTK1) [%]	%Inh (PCTK2) [%]	%Inh (PCTK3) [%]	%Inh (PDGFRA) [%]	%Inh (PDGFRB) [%]	%Inh (PDPK1) [%]	%Inh (PFTAIRE2) [%]	%Inh (PFTK1) [%]	%Inh (PHKG1) [%]	%Inh (PHKG2) [%]	%Inh (PIK3C2B) [%]	%Inh (PIK3C2G) [%]	%Inh (PIK3CA) [%]	%Inh (PIK3CB) [%]	%Inh (PIK3CD) [%]	%Inh (PIK3CG) [%]	%Inh (PIK4CB) [%]
O=C1Cc2cc(Nc3nc(NCc4cccc(S(=O)(=O)C(F)(F)F)c4)ncc3C(F)(F)F)ccc2N1	100	0	0	19	0	1	0	16	0	0	0	3	0	0	0	0	0	13	8	4
COc1ccc(Nc2nccc(N3CCC(NC(=O)Nc4cc(C)ccc4C)C3)n2)cc1 (centres unmarked) [GSK1379741]	0	0	0	3	9	6	0	2	0	13	2	0	0	0	0	0	0	0	0	23
Cc1cn2c(=O)cc(N3CCOCC3)nc2n1Cc1cccc(Cl)c1Cl [GSK2334006]	0	2	0	5	9	13	0	31	25	22	0	14	14	36	1	3	88	100	22	0
Cc1ccc(NC(=O)c2ccnc(N3CCN(C)CC3)c2)cc1-c1ccc(C(=O)NCC2CC2)cc1 [GW775604]	0	0	0	0	0	0	0	93.4	0	1	0	0	0	0	0	0	0	0	0	0
Nc1nccc(-c2c(-c3ccc(F)cc3)ncn2C2CCN(CC(F)(F)F)CC2)n1 [SB-236560]	16	0	0	1	0	0	3	0	0	23	0	0	0	5	53	0	18	0	66	46
Nc1nc(-c2ccc3c(N)n[nH]c3c2)cc(N2CCCC2)n1 [GSK2227430]	0	0	5	0	0	0	0	18	67	6	0	0	0	0	0	0	0	0	0	14
O=C(NCCNc1ccnc(Nc2ccc(F)cc2)n1)c1cc2ccccc2s1 [GSK1379874]	0	0	0	0	0	0	0	26	0	17	0	0	0	0	0	0	0	0	0	0
